Common to all, as to experiment: NCI-60 one-dose screen, 48 h (100 = growth as untreated, 0 = no growth, -100 = all killed)
What all share (details): 10 µM unless noted

For test [1], the system named is HT29 colon.
Test [2] relates to SNB-75 CNS.
Test [3] relates to SNB-19 CNS.
Test [4] concerns U251 CNS.
Test [5] has as its system PC-3 prostate.
Test [6] deals with SK-MEL-5 melanoma.
The subject of test [7] is UACC-62 melanoma.
Test [8] relates to LOX IMVI melanoma.
In test [9] the test system is SK-MEL-28 melanoma.

The results in this text go back to PubChem BioAssay (NCI).

This is part of a sample that, as a whole, favours compounds with a hit. Of some 83,000 tested, about 20% had one in any assay.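 For each line, cells grew in 96-well plates with the test compound present at a single concentration for 48 hours.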 Values without a mark were called inactive. The source made the active and inactive calls. How the source made its calls: active means growth percent below 10; inactive means the rest.

Take `NS(=O)(=O)c1ccc(CCn2c(SCC(=O)N/N=C/c3ccccc3O)nc3ccccc3c2=O)cc1`: the growth in test [1] is 10% (active); in test [2] it was 23.8%; in test [3], 49.1%; in [4], 26.8%; in test [5], 36.1%; in test [6], 30.5%. The growth is 48.8% in test [7], 43.9% in [8] and 76.5% in [9].

`O=[N+]([O-])c1ccc(Sc2nc(Cl)nc(NC3CCCC3)n2)cc1`: the growth is -72.6% [100 µM] (active) in [1]; -100% [100 µM] (active) in [2]; -95.5% [100 µM] (active) in test [3]; -89.5% [100 µM] (active) in test [5]; -90.3% [100 µM] (active) in [6]; -97.4% [100 µM] (active) in test [7]. In addition, the figures for the growth in test [8] and in [9] were -87.9% [100 µM] (active) and -97.8% [100 µM] (active), respectively.

Consider `CCOC(=O)C(Cc1ccccc1)n1c(O)c(/C=N/c2ncc(Cc3ccc(Cl)cc3Cl)s2)sc1=S` (stereo not drawn), for which the growth in test [1] was -16.7% (active); in test [2] it was 22%; in test [3] it was 19.3%; in test [4] it was 4.53% (active); in [5], -16.2% (active); in test [6], -3.04% (active). The growth in test [7] was -0.818% (active); in test [8], 21%; in [9], 31.8%.

`c1cc2c(cc1-c1cnc3nonc3n1)OCO2`: the growth in test [1] was 109%; in test [2] it was 96.8%; in [3], 92.6%; in [4], 94.2%; in test [5], 56.8%; in test [6] it was 91.2%. Also, the growth is 66% in test [7], 84.9% in test [8] and 104% in test [9].

Take `N/C(=N\OC(=O)c1ccccc1)C(Cc1ccccc1)C(=O)NOC(=O)c1ccccc1` (stereo not drawn): the growth in test [1] was 85.7%; in test [2], 4.73% (active); in test [3] it was 56.8%; in test [4], -71% (active); in test [5], 43%; in [6], 72.2%. Besides, the growth is 71.2% in test [7], -81.2% (active) in test [8] and 89.6% in [9].

Turning to `COc1ccc2nc(C)cc(Sc3nc4ccccc4s3)c2c1`, the growth in test [1] was 26.2%; in test [2], 46.4%; in test [3] it was 62%; in [4], 39.6%; in test [5] it was 52.9%; in test [6] it was 35.2%. The growth is 47.3% in test [7], 29.4% in test [8] and 62.7% in test [9].

In the case of `COc1ccc(Cl)cc1Nc1nc(C(F)(F)F)ccc1C(=O)NN`, the growth in test [1] was 31.4%; in [2], 15%; in test [3], 41.7%; in test [4], 18.4%; in test [5], 17.2%; in test [6] it was 77.5%. The results for the growth in [7], in test [8] and in [9] were 9.62% (active), 5.37% (active) and 13.4%, respectively.

`CCN1C(=O)N(CC)C2C1NN=c1s/c(=C\c3ccc(Br)cc3)c(=O)n12` (stereo not drawn): the growth in [1] was 5.08% (active); in test [3], 21.4%; in test [4], 16.5%; in test [5], 18.6%; in [6], -4.8% (active); in test [7], 39.9%. The growth in test [8] is 25.1%; in test [9] it was 59.9%.

Regarding `CN(C)CCCN1c2ccccc2CCc2ccccc21`, the growth was 83.5% in test [1]; 50.8% in [2]; 94.1% in [3]; 91.6% in test [4]; 82.8% in test [5]; 75.3% in test [6]. Moreover, the results for the growth in test [7], in test [8] and in [9] were 94%, 106% and 102%, respectively.

Consider `COc1ccccc1CNCCCN1C(=O)c2ccc3c4c(ccc(c24)C1=O)C(=O)N(CCCCNCCCN)C3=O`, for which the growth is -20.1% (active) in test [1]; 53.9% in test [2]; -70.3% (active) in [3]; -84.3% (active) in test [4]; 43.7% in test [5]; -97.1% (active) in [6]. Further, the values for the growth in test [7], in [8] and in test [9] were -68.7% (active), -10% (active) and -19.4% (active), respectively.

As to `O/N=C/c1ccncc1`, the growth in [1] was 94.5%; in test [2] it was 96.2%; in test [4], 102%; in [5], 95.9%; in test [6], 105%; in test [7] it was 111%. The growth in [8] was 100%; in test [9] it was 115%.

Consider `COc1cnc2c(c1)C(=O)c1c-2n(CCCN2CCNCC2)c(=O)c2cc(Cl)ccc12`, for which the growth was -80.4% (active) in test [1]; 39.7% in test [2]; 30.4% in [3]; -98.4% (active) in test [4]; -84% (active) in test [5]; 45.2% in test [6]. For the same molecule, the growth in [7] was -45% (active); in test [8] it was -84.6% (active); in test [9], -88.2% (active).

Consider `c1csc(-c2cnc3nonc3n2)c1`, for which the growth in test [1] was 91.2%; in [2] it was 79.8%; in test [3] it was 81.6%; in [4], 88%; in [5], 66.3%; in test [6] it was 87.9%. Besides, the growth was 79.3% in [7], 62.6% in test [8] and 104% in test [9].

Consider `COc1ccc2[nH]cc(C3(c4c[nH]c5ccc(OC)cc45)C(=O)Nc4ccc(F)cc43)c2c1`, for which the growth is 68% in test [1]; 42.9% in test [2]; 97.2% in test [3]; 82.5% in [4]; 9.66% (active) in test [5]; 84.1% in test [6]. Also, the values for the growth in test [7], in [8] and in [9] were 82.3%, 58.5% and 96.4%, respectively.
